Rows were chosen to be rich in hits. Some 6.7% of all compounds tested hit in one or more screens of this group.
C diff growth: C. difficile growth inhibitors, primary screen, HTS; AID 1259249, 2017; 86,000 tested, 0.25% active; growth activity, negative = inhibition, % at 16 µg/mL (by protocol); Clostridium difficile clinical isolate growth, OD600, 24 h; active compounds read low;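 active = mean growth activity at or below -80% and every replicate also at or below -80%; inconclusive = mean at or below -80% but some replicate above -80%; inactive = mean growth activity above -80%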;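 note: 0% = DMSO wells and -100% = levofloxacin 16 µg/mL wells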
Pf Dd2 inh: P. falciparum Dd2 growth inhibitors, primary screen, SYBR Green fluorescence, single dose replicates; AID 1159554, 2015; 72 h; active compounds read low; 94,000 tested, 2.3% active; activity change, % at 10 µM; in the data active = activity change below about -80%; inconclusive = no clear call, values can overlap the other calls
T cruzi growth-1: T. cruzi intracellular proliferation inhibitors, primary screen, cell-based, beta-gal Tulahuen parasites, NIH3T3 host, luminescence; T. cruzi beta-gal in NIH3T3, GalScreen luminescence, 90 h; inhibition, % at 8.34 µM; 77,000 tested, 5.9% active; AID 624255, 2012;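 active = mean inhibition above about 93%, with at least 55% of replicates each passing it, limit read from the data, passing the limit was not always enough; inconclusive = only one of those two conditions holds; inactive = neither condition holds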
T cruzi growth-2: T. cruzi intracellular proliferation inhibitors, confirmation, cell-based, NIH3T3 host, beta-gal parasite, luminescence, cherry-pick. shares compounds with T cruzi growth-1. inhibition, % at 8.35 µM. AID 651739, 2012. T. cruzi beta-gal in NIH3T3, GalScreen luminescence, 90 h. 5,600 tested, 72% active;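 active = mean replicate inhibition above about 95% and at least 55% of replicates individually reaching it, limit read from the data; inconclusive = only one of the two criteria is met; inactive = neither criterion is met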
T cruzi growth-3: inhibitors of intracellular T. cruzi replication, confirmation, NIH3T3 host cells, beta-gal parasites, cherry-pick, set 2; shares compounds with T cruzi growth-1; T. cruzi beta-gal in NIH3T3, GalScreen luminescence, 90 h; inhibition, % at 2.09 µM; 5,600 tested, 21% active; AID 651740, 2012;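 active = mean inhibition above about 95%, with at least 55% of replicates also reaching it, limit read from the data; inconclusive = meets just one of the two conditions; inactive = meets neither condition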;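 note: plate controls were neutral control median for no effect and positive control median for full effect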
NIH3T3 tox: cytotoxicity in mouse NIH/3T3 fibroblasts, confirmation, cytotoxicity control for T. cruzi proliferation inhibitor project, cell-based, cherry-pick, single point | shares compounds with T cruzi growth-1 | NIH/3T3 viability, CellTiter-Glo ATP luminescence, 90 h | cytotoxicity (signal decrease), % at 8.35 µM | 5,600 tested, 14% active;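 active = mean signal decrease across replicates above about 35% based on untreated-well scatter, with enough replicates individually passing, limit read from the data; inconclusive = no rule stated though some were filed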;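 note: 0% = median of neutral control wells and 100% = median of positive control wells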
3T3 cytotox 2: NIH/3T3 fibroblast cytotoxicity, confirmation, cytotoxicity control, cell-based, cherry-pick, single point, set 2; shares compounds with T cruzi growth-1; NIH/3T3 viability, CellTiter-Glo ATP luminescence, 90 h; inhibition, % at 24.9 µM; 5,600 tested, 56% active;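 active = mean loss of cell viability signal at or above a set limit, and enough replicates individually reaching it; inconclusive = meets only the mean limit or only the replicate share; inactive = meets neither condition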;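 note: 0% = median of neutral control wells and 100% = median of positive control wells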
The depositor's hits bear a star; u = inconclusive; x = no result given.

SMILES	C diff growth	Pf Dd2 inh	T cruzi growth-1	T cruzi growth-2	T cruzi growth-3	NIH3T3 tox	3T3 cytotox 2
CN(C)C(=O)C[C@H]1C=C[C@@H](NS(=O)(=O)c2ccccc2)[C@H](CO)O1	x	21	-35	x	x	x	x
CO[C@H](CN(C)S(=O)(=O)c1cccc(Cl)c1)[C@@H](C)CN([C@@H](C)CO)S(=O)(=O)c1cccc(Cl)c1	x	-30	109*	83	19	42*	39*
CC(C)NC(=O)N1CC[C@@H]2[C@@H](CO)N(C)c3ccc(-c4ccc(F)cc4)cc3[C@@H]21	5	17	100*	105*	101*	-22	49*
C[C@H]1CN([C@@H](C)CO)S(=O)(=O)c2ccc(C3=CCCC3)cc2O[C@@H]1CN(C)Cc1ccccc1F	-4	-34	93	x	x	x	x
CN(C)CC#Cc1ccc([C@@H]2[C@H]3CN(C(=O)Nc4ccccc4F)CCCCN3[C@H]2CO)cc1	3	8	68	x	x	x	x
COc1ccc2c3c(n(C)c2c1)[C@H](CO)N(C(C)=O)CC31CCN(C(=O)NC(C)C)CC1	-8	26	x	x	x	x	x
C[C@H]1CN([C@@H](C)CO)C(=O)c2cccc(NS(=O)(=O)c3cn(C)cn3)c2O[C@H]1CN(C)Cc1ccc(C(=O)O)cc1	-1	-11	26	x	x	x	x
C[C@@H]1CN([C@H](C)CO)C(=O)c2cc(C#CC3CCCCC3)cnc2O[C@H]1CN(C)S(=O)(=O)c1cccc(F)c1	14	-22	x	x	x	x	x
O=C(C[C@@H]1C[C@H]2c3cc(NC(=O)CC4CC4)ccc3O[C@H]2[C@@H](CO)O1)NCc1cccnc1	-3	9	29	x	x	x	x
C[C@H](CO)N1C[C@H](C)[C@@H](CN(C)C(=O)Nc2ccccc2)OCCCC[C@H](C)Oc2ccc(NC(=O)Nc3ccccc3)cc2C1=O	-3	-20	102*	107*	8	23	5
CO[C@@H]1CN(C)C(=O)c2cc(NC(=O)c3nc4ccccc4s3)ccc2OC[C@@H](C)NC[C@H]1C	x	-30	-56	x	x	x	x
C[C@H](CO)N1C[C@H](C)[C@H](CN(C)Cc2ccc3c(c2)OCO3)OCCCC[C@H](C)Oc2ccc(NC(=O)Nc3ccccc3)cc2C1=O	20	-38	103*	106*	82	26	104*
O=C(Nc1cc(F)ccc1F)N1CCCCN2[C@@H](CO)[C@@H](c3ccc(-c4cccnc4)cc3)[C@@H]2C1	1	-36	82	x	x	x	x
COCC(=O)N1[C@H](C#N)[C@H](c2ccccc2-c2ccccc2F)[C@H]1CO	-3	7	x	x	x	x	x
C[C@H]1CN([C@@H](C)CO)S(=O)(=O)c2ccc(/C=C/c3ccccc3)cc2O[C@H]1CN(C)C(=O)c1ccncc1	-6	5	106*	109*	86	44*	70*
N#Cc1cccc(-c2ccc([C@@H]3[C@H](CO)N4CCCCN(C(=O)Nc5ccc(F)cc5)C[C@@H]34)cc2)c1	73	8	94	x	x	x	x
CN(C)C(=O)c1cccc(-c2ccc3c(c2)[C@@H]2[C@@H](CCN2S(=O)(=O)c2ccccc2)[C@@H](CO)N3)c1	6	-6	108*	104*	u	5	21
CN(C)C(=O)C[C@@H]1CC[C@@H]2[C@H](COc3ccc(NC(=O)C4CCC4)cc3C(=O)N2C)O1	-1	-15	x	x	x	x	x
CC(C)(O)C#Cc1ccc([C@H]2[C@H]3CN(C(=O)c4cccc(F)c4)CCCCN3[C@H]2CO)cc1	11	24	79	x	x	x	x
